Results from the supplement of paper PMC10849652.
Of roughly 7,900 targets only a part is listed; those with a hit were picked by preference. About 0.6% of all pairs of compound and target were hits.

compound: Cc1cc(Nc2cc(CN3CCOCC3)c3nc(C)c(Cc4ccc(Cl)cc4F)n3n2)n[nH]1 [gandotinib]; assay: log2 fold change, soluble protein after heating vs DMSO (PISA); higher = thermal stabilisation; K562 cells, 10 uM, 30 min; active = over 0.2 and 3.5 SD of the protein, either way, in both replicates (recomputed)
In short: (§1)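 K562 cells (2×10^6 cells/mL) were treated with 10 μM compound for 30 min, and aliquots were heated for 3 min over 48°C-58°C. Pooled aliquots were extracted in PBS with 0.5% NP-40 at 4°C, and the supernatant after 21,000xg for 90 min was measured by TMTpro 16plex LC-MS/MS with channel sums equalised. Reported thermal stability, relative to control samples and from duplicates, is a log2 fold change.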

Chain of UniProt Q5QJE6 (Q5QJE6 whole entry, looked up): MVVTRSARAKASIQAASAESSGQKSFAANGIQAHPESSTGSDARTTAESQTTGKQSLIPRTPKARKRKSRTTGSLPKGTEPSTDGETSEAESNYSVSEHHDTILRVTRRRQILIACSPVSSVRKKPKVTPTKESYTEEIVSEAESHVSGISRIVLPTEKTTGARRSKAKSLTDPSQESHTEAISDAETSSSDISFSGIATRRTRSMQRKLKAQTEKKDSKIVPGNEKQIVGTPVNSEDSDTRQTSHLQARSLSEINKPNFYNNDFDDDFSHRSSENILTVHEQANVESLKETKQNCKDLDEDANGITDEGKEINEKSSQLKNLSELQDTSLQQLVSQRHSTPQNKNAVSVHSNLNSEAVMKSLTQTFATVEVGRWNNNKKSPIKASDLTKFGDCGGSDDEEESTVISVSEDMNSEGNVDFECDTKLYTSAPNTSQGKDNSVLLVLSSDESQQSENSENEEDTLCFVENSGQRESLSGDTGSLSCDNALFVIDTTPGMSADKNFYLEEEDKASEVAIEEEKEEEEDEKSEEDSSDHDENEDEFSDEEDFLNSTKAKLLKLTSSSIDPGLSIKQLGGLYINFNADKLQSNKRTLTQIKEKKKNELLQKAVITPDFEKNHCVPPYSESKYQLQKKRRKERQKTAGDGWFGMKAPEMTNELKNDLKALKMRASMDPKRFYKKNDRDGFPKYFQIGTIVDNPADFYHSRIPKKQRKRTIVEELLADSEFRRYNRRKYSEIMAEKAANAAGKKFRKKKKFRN
Chain of UniProt Q9NZN4 (Q9NZN4 whole entry, looked up): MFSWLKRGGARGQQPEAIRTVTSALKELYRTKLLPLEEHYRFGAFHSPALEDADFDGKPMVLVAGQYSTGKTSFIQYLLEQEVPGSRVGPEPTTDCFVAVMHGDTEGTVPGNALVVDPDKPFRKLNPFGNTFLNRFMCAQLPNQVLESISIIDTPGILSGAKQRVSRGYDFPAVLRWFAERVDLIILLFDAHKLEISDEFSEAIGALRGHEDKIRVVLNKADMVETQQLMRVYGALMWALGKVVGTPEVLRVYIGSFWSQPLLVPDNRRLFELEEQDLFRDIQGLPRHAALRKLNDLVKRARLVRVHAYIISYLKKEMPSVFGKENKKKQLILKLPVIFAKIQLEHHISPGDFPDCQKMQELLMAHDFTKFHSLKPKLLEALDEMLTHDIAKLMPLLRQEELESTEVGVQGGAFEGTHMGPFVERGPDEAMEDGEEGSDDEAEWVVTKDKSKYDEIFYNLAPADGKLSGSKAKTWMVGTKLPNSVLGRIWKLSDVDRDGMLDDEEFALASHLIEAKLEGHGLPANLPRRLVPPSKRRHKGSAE
Chain of UniProt Q9UK59 (Q9UK59 whole entry, looked up): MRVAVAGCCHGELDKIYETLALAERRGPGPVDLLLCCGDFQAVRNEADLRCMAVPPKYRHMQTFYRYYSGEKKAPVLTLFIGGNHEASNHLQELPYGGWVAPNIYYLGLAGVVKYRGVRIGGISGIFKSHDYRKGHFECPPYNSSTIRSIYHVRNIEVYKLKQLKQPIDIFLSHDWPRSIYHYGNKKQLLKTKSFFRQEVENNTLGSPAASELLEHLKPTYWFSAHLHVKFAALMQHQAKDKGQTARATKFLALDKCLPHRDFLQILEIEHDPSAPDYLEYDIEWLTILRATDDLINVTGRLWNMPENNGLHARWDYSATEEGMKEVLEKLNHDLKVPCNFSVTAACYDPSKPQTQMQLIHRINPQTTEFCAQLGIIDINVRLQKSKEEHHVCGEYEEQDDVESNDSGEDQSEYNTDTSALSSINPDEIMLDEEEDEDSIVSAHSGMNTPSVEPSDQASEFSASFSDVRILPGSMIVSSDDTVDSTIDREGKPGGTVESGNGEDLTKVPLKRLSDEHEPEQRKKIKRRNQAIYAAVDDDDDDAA
Chain of UniProt Q9BU89 (Q9BU89 whole entry, looked up): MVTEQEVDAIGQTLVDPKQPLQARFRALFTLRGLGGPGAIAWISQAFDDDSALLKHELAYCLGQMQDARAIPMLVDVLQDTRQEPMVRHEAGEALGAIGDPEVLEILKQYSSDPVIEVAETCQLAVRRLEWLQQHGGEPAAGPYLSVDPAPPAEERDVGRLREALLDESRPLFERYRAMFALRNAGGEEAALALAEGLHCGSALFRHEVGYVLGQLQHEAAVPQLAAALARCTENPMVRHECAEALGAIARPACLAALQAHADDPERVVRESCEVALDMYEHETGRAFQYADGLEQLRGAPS
Chain of UniProt Q7L014 (Q7L014 whole entry, looked up): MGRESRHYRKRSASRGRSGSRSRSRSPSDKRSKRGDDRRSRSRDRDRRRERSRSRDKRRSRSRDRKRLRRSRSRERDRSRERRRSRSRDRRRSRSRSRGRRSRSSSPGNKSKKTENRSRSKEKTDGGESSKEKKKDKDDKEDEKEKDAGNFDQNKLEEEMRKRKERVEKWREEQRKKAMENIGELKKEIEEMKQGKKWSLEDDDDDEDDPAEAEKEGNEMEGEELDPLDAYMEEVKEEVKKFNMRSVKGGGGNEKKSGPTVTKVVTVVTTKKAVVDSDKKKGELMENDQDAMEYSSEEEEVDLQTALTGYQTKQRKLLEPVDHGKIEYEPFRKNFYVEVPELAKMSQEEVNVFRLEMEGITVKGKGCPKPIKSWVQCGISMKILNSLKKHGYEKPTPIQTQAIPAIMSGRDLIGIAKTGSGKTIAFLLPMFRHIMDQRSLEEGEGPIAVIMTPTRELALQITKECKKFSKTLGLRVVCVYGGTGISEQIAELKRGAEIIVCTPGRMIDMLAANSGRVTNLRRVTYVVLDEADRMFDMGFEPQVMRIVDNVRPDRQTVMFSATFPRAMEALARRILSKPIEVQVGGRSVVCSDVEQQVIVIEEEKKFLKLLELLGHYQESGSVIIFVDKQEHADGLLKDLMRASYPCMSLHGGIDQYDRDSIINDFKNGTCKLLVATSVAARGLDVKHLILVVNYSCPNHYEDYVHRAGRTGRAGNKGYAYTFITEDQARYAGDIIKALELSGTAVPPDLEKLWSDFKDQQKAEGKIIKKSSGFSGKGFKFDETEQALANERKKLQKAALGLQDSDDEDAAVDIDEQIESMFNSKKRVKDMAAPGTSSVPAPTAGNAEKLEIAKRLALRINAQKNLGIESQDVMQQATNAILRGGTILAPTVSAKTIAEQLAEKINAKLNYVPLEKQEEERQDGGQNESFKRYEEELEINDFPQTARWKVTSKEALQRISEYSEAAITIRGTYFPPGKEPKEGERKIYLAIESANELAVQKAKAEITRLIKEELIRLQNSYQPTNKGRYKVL
Chain of UniProt Q6P2E9 (Q6P2E9 whole entry, looked up): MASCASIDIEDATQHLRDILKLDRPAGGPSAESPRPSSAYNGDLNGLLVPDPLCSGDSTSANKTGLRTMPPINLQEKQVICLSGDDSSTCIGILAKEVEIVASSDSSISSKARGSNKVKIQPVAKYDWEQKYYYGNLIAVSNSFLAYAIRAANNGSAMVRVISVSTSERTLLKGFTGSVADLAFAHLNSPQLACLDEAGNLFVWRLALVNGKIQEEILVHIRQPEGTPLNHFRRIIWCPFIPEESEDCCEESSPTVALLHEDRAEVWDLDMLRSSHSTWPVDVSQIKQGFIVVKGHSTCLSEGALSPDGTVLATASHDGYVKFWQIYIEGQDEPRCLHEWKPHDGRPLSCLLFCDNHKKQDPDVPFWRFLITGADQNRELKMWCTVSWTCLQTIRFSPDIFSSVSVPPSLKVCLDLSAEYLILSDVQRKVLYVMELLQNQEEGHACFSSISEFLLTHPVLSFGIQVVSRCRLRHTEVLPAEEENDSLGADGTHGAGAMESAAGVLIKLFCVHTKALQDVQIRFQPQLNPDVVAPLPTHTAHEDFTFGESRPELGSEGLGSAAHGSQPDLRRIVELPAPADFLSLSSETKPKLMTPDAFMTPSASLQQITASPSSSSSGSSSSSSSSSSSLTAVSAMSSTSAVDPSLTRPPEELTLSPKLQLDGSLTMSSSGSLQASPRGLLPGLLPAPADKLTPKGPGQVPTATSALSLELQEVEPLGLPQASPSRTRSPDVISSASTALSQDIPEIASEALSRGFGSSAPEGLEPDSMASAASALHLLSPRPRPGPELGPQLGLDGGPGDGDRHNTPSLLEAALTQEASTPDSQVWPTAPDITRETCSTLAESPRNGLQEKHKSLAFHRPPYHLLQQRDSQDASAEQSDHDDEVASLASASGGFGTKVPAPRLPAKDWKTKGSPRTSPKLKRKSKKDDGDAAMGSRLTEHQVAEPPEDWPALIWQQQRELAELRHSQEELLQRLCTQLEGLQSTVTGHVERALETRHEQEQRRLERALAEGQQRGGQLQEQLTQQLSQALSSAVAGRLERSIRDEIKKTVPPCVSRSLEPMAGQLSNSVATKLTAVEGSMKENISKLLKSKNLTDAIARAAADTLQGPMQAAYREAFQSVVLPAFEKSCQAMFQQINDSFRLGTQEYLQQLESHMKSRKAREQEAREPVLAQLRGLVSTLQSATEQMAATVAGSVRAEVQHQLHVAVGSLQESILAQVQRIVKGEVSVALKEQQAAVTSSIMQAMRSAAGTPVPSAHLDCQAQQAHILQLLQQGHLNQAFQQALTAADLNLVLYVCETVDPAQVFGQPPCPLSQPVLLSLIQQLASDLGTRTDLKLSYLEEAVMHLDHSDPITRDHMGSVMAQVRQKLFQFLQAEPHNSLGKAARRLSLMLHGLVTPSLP
Chain of UniProt Q9H467 (Q9H467 whole entry, looked up): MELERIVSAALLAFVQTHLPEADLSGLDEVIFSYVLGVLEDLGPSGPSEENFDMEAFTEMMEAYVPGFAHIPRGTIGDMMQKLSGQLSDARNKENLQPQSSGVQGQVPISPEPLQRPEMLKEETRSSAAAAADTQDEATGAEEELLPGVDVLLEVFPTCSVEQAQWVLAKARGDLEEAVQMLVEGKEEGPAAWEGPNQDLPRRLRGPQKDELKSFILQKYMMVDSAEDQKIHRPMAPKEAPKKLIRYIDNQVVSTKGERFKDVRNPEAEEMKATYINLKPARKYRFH
Chain of UniProt Q15369 (Q15369 whole entry, looked up): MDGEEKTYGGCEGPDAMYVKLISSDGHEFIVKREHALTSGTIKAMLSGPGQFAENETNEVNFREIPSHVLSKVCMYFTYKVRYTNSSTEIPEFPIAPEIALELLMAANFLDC

log2 fold change, inactive:
DAG1 (UniProt Q14118) -0.006
DHX40 (UniProt Q8IX18) -0.079
EDC4 (UniProt Q6P2E9) -0.18
FAM118A (UniProt Q9NWS6) -0.44
DTNBP1 (UniProt Q96EV8) -0.104
DDX46 (UniProt Q7L014) -0.144
EED, A0A5F9ZI63 0.07
FAM117A (UniProt Q9C073) -0.053
DNTTIP2 (UniProt Q5QJE6) 0.107
EEA1 (UniProt Q15075) 0.02
DBR1 (UniProt Q9UK59) 0.003
DOHH (UniProt Q9BU89) 0.029
CTSA (UniProt P10619) 0.043
DTYMK (UniProt P23919) -0.217
DAB2 (UniProt P98082) -0.021
EXTL2 (UniProt Q9UBQ6) 0.068
DDOST (UniProt P39656) 0.02
DDX39A (UniProt O00148) -0.009
DTWD1 (UniProt Q8N5C7) 0.098
DHFR (UniProt P00374) -0.194
DPYSL2 (UniProt Q16555) -0.015
CTSV (UniProt O60911) -0.334
EFCAB14 (UniProt O75071) -0.009
CTNNB1 (UniProt P35222) 0.336
EIF4G1 isoform 8 (UniProt Q04637) -0.032
ERCC2 (UniProt P18074) -0.035
DPH5 isoform 5 (UniProt Q9H2P9) -0.011
ELOC (UniProt Q15369) -0.001
DNAH10 (UniProt Q8IVF4) -0.136
CUEDC2 (UniProt Q9H467) -0.017
FAM50A (UniProt Q14320) 0.147
DHCR7 (UniProt Q9UBM7) -0.304
DDB1 (UniProt Q16531) -0.028
EMD (UniProt P50402) -0.047
EHBP1L1 (UniProt Q8N3D4) -0.206
EHD2 (UniProt Q9NZN4) -0.028
DHCR24 (UniProt Q15392) -0.025
DCTN1 isoform 4 (UniProt Q14203) 0.016

compound: Cc1cc(Nc2cc(N3CCN(C)CC3)nc(Sc3ccc(NC(=O)C4CC4)cc3)n2)n[nH]1 [tozasertib]; assay: as above
In short: as §1

log2 fold change, inactive:
DAG1 (UniProt Q14118) -0.084
DHX40 (UniProt Q8IX18) -0.089
EDC4 (UniProt Q6P2E9) 0.061
FAM118A (UniProt Q9NWS6) -0.088
DTNBP1 (UniProt Q96EV8) -0.034
DDX46 (UniProt Q7L014) 0.109
EED, A0A5F9ZI63 -0.016
FAM117A (UniProt Q9C073) -0.12
DNTTIP2 (UniProt Q5QJE6) -0.037
EEA1 (UniProt Q15075) -0.012
DBR1 (UniProt Q9UK59) -0.051
DOHH (UniProt Q9BU89) 0.127
CTSA (UniProt P10619) 0.011
DTYMK (UniProt P23919) -0.109
DAB2 (UniProt P98082) -0.023
EXTL2 (UniProt Q9UBQ6) 0.141
DDOST (UniProt P39656) 0.022
DDX39A (UniProt O00148) 0.043
DTWD1 (UniProt Q8N5C7) 0.029
DHFR (UniProt P00374) -0.151
DPYSL2 (UniProt Q16555) -0.012
CTSV (UniProt O60911) -0.031
EFCAB14 (UniProt O75071) -0.097
CTNNB1 (UniProt P35222) 0.03
EIF4G1 isoform 8 (UniProt Q04637) 0.008
ERCC2 (UniProt P18074) -0.014
DPH5 isoform 5 (UniProt Q9H2P9) -0.01
ELOC (UniProt Q15369) 0.06
DNAH10 (UniProt Q8IVF4) -0.146
CUEDC2 (UniProt Q9H467) 0.109
FAM50A (UniProt Q14320) 0.089
DHCR7 (UniProt Q9UBM7) -0.055
DDB1 (UniProt Q16531) -0.013
EMD (UniProt P50402) -0.049
EHBP1L1 (UniProt Q8N3D4) 0.067
EHD2 (UniProt Q9NZN4) -0.003
DHCR24 (UniProt Q15392) 0.276
DCTN1 isoform 4 (UniProt Q14203) 0.037
